Here are results for 54 sequences from paper PMC7819943, “Rice protein-binding microarrays: a tool to detect cis-acting elements near promoter regions in rice”.

In all, about 68,000 sequences were measured (“fluorescence intensity (a.u.)”: median about 9,100, highest 2% from about 16,000 on). Shown is part of a subset that was picked to be rich in the highest values.

This test deals with OsWRKY34 (Oryza sativa, UniProt Q0JBA9 1-250). The test can be described thus: protein-binding microarray (RPBM); PBS, 2% BSA, 51.3 ng/ul salmon testes DNA, 50 uM zinc acetate, 200 nM TF, 25 C, 1 h; high values mean tight binding. To be noted: protein: recombinant; tags: N-terminal polyhistidine and DsRed monomer fusion (pET32a); label: CyDye5-dUTP incorporated in the synthesized complementary strand; 3' TTTTT single-stranded linker to array surface; dsDNA, one strand shown. An outline of the steps: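 The binding signal for each feature is its fluorescence intensity in arbitrary units. An Axon 4000B scanner was used to read a custom Agilent array that had been made double-stranded with Cy5-dUTP primer extension, blocked with 2% BSA, incubated at 25 °C for 1 h with 200 nM protein in PBS, 2% BSA, salmon testes DNA and 50 µM zinc acetate, and washed. The protein was an N-terminal polyhistidine–DsRed transcription factor fusion from E. coli BL21-CodonPlus, purified on Ni–NTA.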
OsWRKY34, sequence (Q0JBA9 entry or part of it): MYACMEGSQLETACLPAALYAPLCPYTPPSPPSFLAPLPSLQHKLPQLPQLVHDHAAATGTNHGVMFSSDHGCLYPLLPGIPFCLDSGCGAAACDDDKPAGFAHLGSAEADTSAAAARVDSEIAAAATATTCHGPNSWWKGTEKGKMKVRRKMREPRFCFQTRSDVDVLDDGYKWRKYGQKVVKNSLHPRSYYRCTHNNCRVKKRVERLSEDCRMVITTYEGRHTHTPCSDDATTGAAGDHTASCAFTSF
For the sequence “AAGTAAGATGCCACACACCATAGTCTGCTTCACTGTCAACCGGAGTCACCTAGTGCAG”, the binding signal is 9080 fluorescence intensity (a.u.).
To “ATTTGTCATTTTTTCTATGTGTATATGTTGTATTTTGAGCCGGAGTCACCTAGTGCAG” belongs 8430 fluorescence intensity (a.u.); to “GAGCGGGGAGGCGGCGGATCTAGGGTTTGGTTGGGTTTTTCGGAGTCACCTAGTGCAG”, 15300 fluorescence intensity (a.u.); to “TAGTCCACCTTTTATTACCCAAGTTTCAATTTGGACCACCCGGAGTCACCTAGTGCAG”, 9740 fluorescence intensity (a.u.).
To “TTTGGTCAAACTTAAAAAAGTTTGACTACAACTAAATTCACGGAGTCACCTAGTGCAG” belongs 8740 fluorescence intensity (a.u.); to “AGAAGGAGAAGGCGGGGAGAGGCGGGGCGGCCACGGGAGACGGAGTCACCTAGTGCAG”, 12500 fluorescence intensity (a.u.); to “TCAAAACGGCCCACTCGCCGCCCGCCACGTGTCCGACCCGCGGAGTCACCTAGTGCAG”, 8920 fluorescence intensity (a.u.).
To “TGTTGGTGAATGGTAATTTTTTGGGTTGATATGTTGCTGACGGAGTCACCTAGTGCAG” belongs 9580 fluorescence intensity (a.u.); to “GATTTTTTCGGACTTGGTCTCGGTCTTTTTGTTTGGTTATCGGAGTCACCTAGTGCAG”, 10200 fluorescence intensity (a.u.).
For “TCTCTTCCTTGCTGTGGTGGCGGCGGGCGGGAGGGCGGCGCGGAGTCACCTAGTGCAG”, the binding signal is 35000 fluorescence intensity (a.u.).
With “TCATAATGCATCAATCTATTACTTTAGCTATCTATTTATACGGAGTCACCTAGTGCAG”, the binding signal is 9530 fluorescence intensity (a.u.).
The figure for “TATAACACCAATGACTCTATCTTCATCCGCATGCGTGCCGCGGAGTCACCTAGTGCAG” is 9390 fluorescence intensity (a.u.); for “GGATATCCGGTTTTGTGGTTGGGTGACGATTTTGTAATTCCGGAGTCACCTAGTGCAG” it is 9010 fluorescence intensity (a.u.); for “TCCCGTACGCCTCTACTACCTCTTTTACCTGCGTGCCTTCCGGAGTCACCTAGTGCAG” it is 11100 fluorescence intensity (a.u.).
The figure for “ATACTCCCTCCGTTTCAAAATGTTTGACATCGTTGACTTTCGGAGTCACCTAGTGCAG” is 9980 fluorescence intensity (a.u.); for “GCCGCCGCCTCGCTCCCCATGGCGTCCGTACACTCCGGCGCGGAGTCACCTAGTGCAG” it is 10300 fluorescence intensity (a.u.).
To “GAATGGTCAAACACGTACTAAAAAAGTCAACGGTGTCAAACGGAGTCACCTAGTGCAG” belongs 17500 fluorescence intensity (a.u.).
For “AAAAAAGTCAACCCATGTACACCGTCCGATCTCCATCCGACGGAGTCACCTAGTGCAG”, the binding signal was 8110 fluorescence intensity (a.u.).
The figure for “GCTAGATTGGATAAGGAGGGGAGGAGGGTGGAGGGGAGGGCGGAGTCACCTAGTGCAG” is 22700 fluorescence intensity (a.u.); for “CCGCTGCCGCTTCCGCTTCCGCTTCTTCCGTTCTGGAGACCGGAGTCACCTAGTGCAG” it is 10400 fluorescence intensity (a.u.); for “ATGGGAGGTGGGTGGTACCGTGGTGGTGGTCGCAGATCTGCGGAGTCACCTAGTGCAG” it is 27200 fluorescence intensity (a.u.).
The figure for “TTTGTGTGTCTTGTTTATATGTGCACATATCTTGTCTTGTCGGAGTCACCTAGTGCAG” is 8370 fluorescence intensity (a.u.); for “GTTTCCATTTATCTGTTCGCAGTCAGTTCCAAGAAGTACCCGGAGTCACCTAGTGCAG” it is 8340 fluorescence intensity (a.u.).
As to “CCTCGTTTTTTTTTTTGGGTTCATCTCGTGTGTTCCGTGACGGAGTCACCTAGTGCAG”, the binding signal was 18400 fluorescence intensity (a.u.).
The figure for “CGCCGCCGCATCTCCTCCTTCCTCTCTTGGCAACTGTCGGCGGAGTCACCTAGTGCAG” is 8300 fluorescence intensity (a.u.).
To “ATTATTTTTGGTTGTTCTATTTATTTTCTTAAAATAATTCCGGAGTCACCTAGTGCAG” belongs 11300 fluorescence intensity (a.u.).
The figure for “TTAAACTGTATACCGTCGCTCGCGTCGCGCGCCGTTGACGCGGAGTCACCTAGTGCAG” is 9730 fluorescence intensity (a.u.).
On to “GTCCTTAACGACGTCGTTGACTTTTCACATAACATTATACCGGAGTCACCTAGTGCAG”, for which the binding signal was 17300 fluorescence intensity (a.u.).
The figure for “CACCCAAACCAAATCAAATCCGTCCATCCATTCGCCTCTACGGAGTCACCTAGTGCAG” is 8960 fluorescence intensity (a.u.); for “GGGGTGGTTTTGGCTGAGCTGCTTGTGTCCTCTTCTTGCTCGGAGTCACCTAGTGCAG” it is 18400 fluorescence intensity (a.u.); for “CGTTTCTTGGCTGGTTTTCTTGGGCGGCGATCGATCGATGCGGAGTCACCTAGTGCAG” it is 8140 fluorescence intensity (a.u.).
“CACACACACAAATCCACAAGTAGACATCCTTCCATGTCTTCGGAGTCACCTAGTGCAG”: the binding signal is 8380 fluorescence intensity (a.u.).
The figure for “GATCGAATCGAATAGAGTACATTCTCTACAGGGGAGGGGACGGAGTCACCTAGTGCAG” is 9760 fluorescence intensity (a.u.); for “GCGGGATCGCGCGGGCGGCGGCGGCGGCGGGGAGGGGATGCGGAGTCACCTAGTGCAG” it is 16900 fluorescence intensity (a.u.).
To “CTTATTTGTAGCTTCCTTTTTTTTTCCTTTTTCTTTTATTCGGAGTCACCTAGTGCAG” belongs 10400 fluorescence intensity (a.u.).
The figure for “GCCTTTTTTCCTTTGTCTTTTTCCGGCCCGCGTTCTTTTTCGGAGTCACCTAGTGCAG” is 17400 fluorescence intensity (a.u.); for “TACTGGTCGTCTGGTCTACTCCGTCTCTCCTCTTCTCTCCCGGAGTCACCTAGTGCAG” it is 12200 fluorescence intensity (a.u.); for “ACAGCGGTTTTGGTTGACGTAGTGCCTATGTGGCGTTGACCGGAGTCACCTAGTGCAG” it is 11700 fluorescence intensity (a.u.).
Consider “GCCGTCGCCGTCGCCGTCCTCCTCGTTGTCGTTGTCGTCGCGGAGTCACCTAGTGCAG”, for which the binding signal is 9000 fluorescence intensity (a.u.).
The figure for “TGCTTGCTTGCTTGGTTTGATTGGTGGAGGTGGGAGGAGTCGGAGTCACCTAGTGCAG” is 8520 fluorescence intensity (a.u.).
To “CTTCGTCTCCGCTCCTCTCCGCCGCCTCGTCTCGTCGCCTCGGAGTCACCTAGTGCAG” belongs 8430 fluorescence intensity (a.u.); to “GAGGTTAGCTCGCCTCTGATTGGGTTGGTTGGGTGGTCGGCGGAGTCACCTAGTGCAG”, 10100 fluorescence intensity (a.u.); to “CTGGTCAGAGTCCCCAACCAAAAGCATTTCTCCTGCCTTCCGGAGTCACCTAGTGCAG”, 8660 fluorescence intensity (a.u.).
To “CCGCTGGCCCTTGTTGACACCTTGACTACGAAATGTATTCCGGAGTCACCTAGTGCAG” belongs 8980 fluorescence intensity (a.u.).
Consider “GATCGTGGGAGGGAGGATTGGCCGGTTGTACTACAGTTGACGGAGTCACCTAGTGCAG”, for which the binding signal was 8660 fluorescence intensity (a.u.).
For the sequence “TAGCTACCTAAGCTTAGCTCACATTCTTCTCGCTTTCTCACGGAGTCACCTAGTGCAG”, the binding signal was 12000 fluorescence intensity (a.u.).
To “GTTTGGGATGTCGCGGGGATTTAGGGGCGGTGGGTGGTTTCGGAGTCACCTAGTGCAG” belongs 39300 fluorescence intensity (a.u.).
Turning to “AATTTTGTATATTCGTTTGCACGTTTTTAAAACTCCTAAACGGAGTCACCTAGTGCAG”, the binding signal was 65500 fluorescence intensity (a.u.).
The figure for “ACTGAGTATTATTATATCCTAACTAAGTTATCGTACATTCCGGAGTCACCTAGTGCAG” is 8060 fluorescence intensity (a.u.); for “TCCCGACACCGGCTGTCCACTTCGCTCTGCTCCACGCCGCCGGAGTCACCTAGTGCAG” it is 8660 fluorescence intensity (a.u.); for “ACGCTGCCGTCTCATTTCGCTTTCGTAGAACTTGCTCCAGCGGAGTCACCTAGTGCAG” it is 8500 fluorescence intensity (a.u.).
To “TTTGGTGGTGTGCAAGTGGAGTGGTTTATAAAATTATGTCCGGAGTCACCTAGTGCAG” belongs 8980 fluorescence intensity (a.u.).
The figure for “AAGGCGGGAGGTTGAGAGAGAGATAAGGGAGAGAGAGGGGCGGAGTCACCTAGTGCAG” is 8120 fluorescence intensity (a.u.).
In the case of “GGGTTGATGTGTGGTGAAGGGTAGGTAATTTGTAGGAGTACGGAGTCACCTAGTGCAG”, the binding signal was 10800 fluorescence intensity (a.u.).
